Assay results published in PubChem BioAssay.
Values joined by “and” are separate entries in the source; they are usually repeats but may differ in a detail not shown here. Equal entries are not always repeated. Inconclusive results are not listed. Active and inactive are the calls of the source. Rule as the data show it, unless noted: active = inhibition above about 80%; inactive = the rest.

How the values were obtained:
[1] = growth inhibition, single agents and combos, LFS_MB_1R, cell-based, cisplatin or BGB combos, synergistic combos for chromothripsis tumors (AID 1671452); details: LFS_MB_1R medulloblastoma cells, stronger effect = higher value;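 also: cells exposed for 96 hours before readout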
[2] = growth inhibition, single agents and combos, CRL2098, cell-based, BGB or cisplatin IC20 combos, synergistic combos for chromothripsis tumors (AID 1671454); details: CRL2098 osteosarcoma cells, drug combinations, stronger effect = higher value;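 also: cells exposed for 96 h before readout; 0% = vehicle DMSO and 100% = killing by high DMSO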
[3] = growth inhibition, single agents and combos, HD-MB03, cell-based, BGB or cisplatin IC20 combos, synergistic combos for chromothripsis tumors (AID 1671455; in the data active = inhibition above about 83%;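 also: 0% = vehicle DMSO and 100% = high DMSO as cytotoxic control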); details: HD-MB03 medulloblastoma cells, stronger effect = higher value
[4] = growth inhibition, single agents and combos, UWB1.289, cell-based, BGB or cisplatin combos, synergistic combos for chromothripsis tumors (AID 1671456); details: UWB1.289 ovarian carcinoma cells, stronger effect = higher value;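 also: cells exposed to compound for four days; 0% = vehicle DMSO and 100% = killing by high DMSO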
[5] = growth inhibition, single agents and combos, LFS_MB_2R, cell-based, cisplatin combos, synergistic combos for chromothripsis tumors (AID 1671457); details: LFS_MB_2R medulloblastoma cells, stronger effect = higher value;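 also: cells exposed to compound for four days before readout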
[6] = UWB1.289_BRCA1 ovarian cancer growth, cell-based, BGB or cisplatin combinations (AID 1671459); details: UWB1.289 BRCA1 ovarian carcinoma, drug combinations, stronger effect = higher value
[7] = drug combination toxicity in non-malignant astrocytes – cell-based, BGB or cisplatin IC20 combos, cytotoxicity control for chromothriptic childhood tumor combination screen (AID 1671460); details: Human astrocytes, viability inhibition, drug combinations, at 0.5 µM, stronger effect = higher value;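 also: cells exposed to compounds for 96 hours before viability readout; 0% = vehicle and 100% = killing control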
[8] = BT084 cell growth, single and combined drugs, ICGC_MB145, cisplatin and BGB IC40 combos (AID 1671461); details: BT084 medulloblastoma cells, drug combinations, stronger effect = higher value;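 also: cells exposed to drugs for 96 hours; 0% = vehicle DMSO and 100% = high DMSO full killing control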
[9] = RCMB18 cell growth, single agent and combined, cisplatin and BGB IC40 combos (AID 1671462); details: RCMB18 medulloblastoma cells, stronger effect = higher value;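 also: cells exposed to compound for four days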
[10] = CRL1545 cell growth, single agent and combined, cisplatin and BGB IC20 combos (AID 1671464); details: CRL1545 osteosarcoma cells, stronger effect = higher value;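 also: cells exposed to compound for 96 hours before readout; 0% = vehicle DMSO and 100% = high DMSO killing control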
[11] = galactose survival enhancers in mitochondrial complex I cybrids – cell-based, galactose medium, ATP luminescence, primary screen (AID 1645843;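 active = z-score of at least 1.8 in each of two replicates, scored against plate mean and spread of sample wells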;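 also: positive z means more ATP and so rescue of galactose-driven cybrid death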); details: complex I mutant cybrid cells, 72 h, stronger effect = higher value
[12] = biological target: Mitogen-activated protein kinase 7 (Homo sapiens) (UniProt Q13164); experiment: Gal4-ERK5 driven luciferase induction – cell-based, HTS, primary screen (AID 1508626;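 active = luciferase signal above three times the same-plate solvent-only control wells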;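 also: luciferase driven by Gal4-ERK5 fusion binding five Gal4 sites before minimal TATA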); details: HeLa Gal4-ERK5 transactivation, 18 h, at 5 µM, stronger effect = higher value
[13] = biological target: ATP-dependent translocase ABCB1 (Homo sapiens) (UniProt P08183); experiment: P-glycoprotein substrate transport blockade – cell-based (AID 377; in the data active = fluorescence slope change above about 50%); details: MDR1-expressing cells, fluorescent substrate accumulation slope; stronger effect = higher value; concentration not given here
[14] = measured here: combination with BGB IC40, at 0.05 µM
[15] = measured here: combination with cisplatin, at 0.5 µM
[16] = measured here: combination with cisplatin, at 5 µM
[17] = measured here: combination with BGB at IC20, at 0.5 µM
[18] = measured here: combination with cisplatin at IC20, at 0.5 µM
[19] = measured here: combo with BGB at IC20, at 0.5 µM
[20] = measured here: combo with cisplatin at IC20, at 0.5 µM
[21] = measured here: inhibition with BGB combination, at 0.05 µM
[22] = measured here: inhibition with cisplatin combination, at 0.05 µM
[23] = BGB combination, concentration series, at 5 µM
[24] = cisplatin combination, concentration series, at 5 µM
[25] = measured here: combo with BGB IC20
[26] = measured here: combo with cisplatin IC20
[27] = cisplatin combination, at 0.5 µM
[28] = measured here: BGB IC40 combination 0.05 uM, at 0.05 µM
[29] = measured here: BGB IC40 combination, at 0.05 µM
[30] = measured here: with BGB IC20 combination, at 0.5 µM
[31] = measured here: with cisplatin IC20 combination, at 0.5 µM

Mitogen-activated protein kinase 7 (Homo sapiens), sequence (Q13164 whole entry, looked up, the tested form may be a part): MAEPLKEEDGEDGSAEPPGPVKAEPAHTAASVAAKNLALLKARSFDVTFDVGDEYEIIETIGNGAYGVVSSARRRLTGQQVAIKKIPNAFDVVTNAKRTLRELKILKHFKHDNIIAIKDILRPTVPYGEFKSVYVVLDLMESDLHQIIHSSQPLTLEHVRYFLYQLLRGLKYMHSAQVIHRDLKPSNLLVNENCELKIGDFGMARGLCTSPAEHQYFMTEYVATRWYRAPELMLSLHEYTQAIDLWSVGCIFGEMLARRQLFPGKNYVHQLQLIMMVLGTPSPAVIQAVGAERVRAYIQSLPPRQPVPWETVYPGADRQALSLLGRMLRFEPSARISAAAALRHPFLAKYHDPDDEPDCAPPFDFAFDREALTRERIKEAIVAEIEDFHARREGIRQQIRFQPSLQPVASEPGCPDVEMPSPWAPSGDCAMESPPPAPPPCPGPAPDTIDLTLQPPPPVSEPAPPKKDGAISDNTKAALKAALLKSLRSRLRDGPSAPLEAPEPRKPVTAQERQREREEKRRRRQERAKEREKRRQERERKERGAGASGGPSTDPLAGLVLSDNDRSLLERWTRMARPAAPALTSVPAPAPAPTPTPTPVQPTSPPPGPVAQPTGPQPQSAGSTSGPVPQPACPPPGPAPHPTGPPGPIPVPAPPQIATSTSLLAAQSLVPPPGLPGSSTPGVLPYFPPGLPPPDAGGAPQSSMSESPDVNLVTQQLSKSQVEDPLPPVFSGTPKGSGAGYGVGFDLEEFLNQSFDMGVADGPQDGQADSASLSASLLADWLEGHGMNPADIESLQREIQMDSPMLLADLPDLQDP
ATP-dependent translocase ABCB1 (Homo sapiens), sequence (P08183 whole entry, looked up): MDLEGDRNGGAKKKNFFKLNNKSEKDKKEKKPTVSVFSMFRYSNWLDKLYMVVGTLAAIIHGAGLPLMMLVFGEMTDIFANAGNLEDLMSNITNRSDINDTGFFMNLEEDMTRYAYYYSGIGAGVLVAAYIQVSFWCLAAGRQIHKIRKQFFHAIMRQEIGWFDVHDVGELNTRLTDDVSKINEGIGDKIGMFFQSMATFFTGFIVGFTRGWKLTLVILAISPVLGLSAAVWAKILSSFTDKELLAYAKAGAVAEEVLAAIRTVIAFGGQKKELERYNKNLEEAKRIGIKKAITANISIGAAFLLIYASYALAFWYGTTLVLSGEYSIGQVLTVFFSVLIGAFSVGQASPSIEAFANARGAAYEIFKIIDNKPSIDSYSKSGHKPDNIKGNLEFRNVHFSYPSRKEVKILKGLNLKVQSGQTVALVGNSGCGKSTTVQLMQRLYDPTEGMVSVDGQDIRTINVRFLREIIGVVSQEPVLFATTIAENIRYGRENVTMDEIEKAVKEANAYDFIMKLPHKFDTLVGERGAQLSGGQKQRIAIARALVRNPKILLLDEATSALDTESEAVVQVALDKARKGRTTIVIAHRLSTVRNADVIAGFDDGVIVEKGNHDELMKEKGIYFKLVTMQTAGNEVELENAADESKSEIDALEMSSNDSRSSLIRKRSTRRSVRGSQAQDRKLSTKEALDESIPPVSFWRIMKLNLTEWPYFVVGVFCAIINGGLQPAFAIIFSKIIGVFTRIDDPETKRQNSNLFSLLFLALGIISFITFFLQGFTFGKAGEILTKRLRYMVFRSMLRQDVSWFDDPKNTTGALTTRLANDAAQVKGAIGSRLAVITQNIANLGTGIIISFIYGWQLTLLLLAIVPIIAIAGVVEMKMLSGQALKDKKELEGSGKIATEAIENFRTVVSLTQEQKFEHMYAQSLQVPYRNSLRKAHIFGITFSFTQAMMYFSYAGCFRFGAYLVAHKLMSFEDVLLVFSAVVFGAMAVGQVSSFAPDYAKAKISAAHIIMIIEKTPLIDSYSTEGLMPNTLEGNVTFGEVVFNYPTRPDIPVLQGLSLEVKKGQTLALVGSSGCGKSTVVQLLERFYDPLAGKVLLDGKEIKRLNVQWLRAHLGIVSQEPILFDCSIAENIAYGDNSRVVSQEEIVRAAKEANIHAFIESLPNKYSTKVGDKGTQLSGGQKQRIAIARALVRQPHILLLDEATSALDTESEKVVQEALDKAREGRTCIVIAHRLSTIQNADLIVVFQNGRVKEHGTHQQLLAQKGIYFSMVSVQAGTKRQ

With `O=c1cc[nH]c(=O)[nH]1` the inhibition ([1]; at 0.5 µM) was -40% (inactive), the inhibition [1, 14] was -59% and the inhibition [1, 15] was -48%. The inhibition [1, 16] was -36.2%, the inhibition ([2]; at 0.5 µM) was -92.2% (inactive) and the inhibition [2, 17] was -94.9%. For the same compound, the inhibition [2, 18] was -107%, the inhibition ([3]; at 0.5 µM) was -17.8% (inactive) and the inhibition [3, 19] was -14.7%. For the same compound, the inhibition [3, 20] was -22.4%, the inhibition ([4]; at 0.5 µM) was -18% (inactive) and the inhibition [4, 21] was -36%. The inhibition [4, 22] was -27.8%, the inhibition ([5]; at 0.5 µM) was -17.4% (inactive) and the inhibition [5, 15] was -11.9%. The inhibition [5, 16] was -19.1%, the inhibition [6, 23] was -12.9% and the inhibition ([6]; at 0.5 µM) was -25% (inactive). The inhibition [6, 24] was -6.49%, the inhibition [7] was -8.86% (inactive) and the inhibition [7, 25] was 4.39%. The inhibition [7, 26] was -31.7%, the inhibition ([8]; at 0.5 µM) was -12.8% (inactive) and the inhibition [8, 27] was -14.2%. It also gave an inhibition ([8]; cisplatin combination, at 5 µM) of -53.2%, an inhibition [8, 28] of -11.4% and an inhibition ([8]; single agent, at 5 µM) of -17.3%. For the same compound, the inhibition ([9]; at 0.5 µM) was -17.6% (inactive), the inhibition ([9]; cisplatin combo, at 5 µM) was -19.1% and the inhibition [9, 29] was -3.59%. The inhibition [9, 15] was -29.1%, the inhibition ([9]; single agent, at 5 µM) was -18.8% and the inhibition ([10]; at 0.5 µM) was -72% (inactive). The inhibition [10, 30] was -50.2%, the inhibition [10, 31] was -82.8% and the inhibition ([10]; single agent, at 0.05 µM) was 4.62%. It also gave an inhibition ([10]; single agent, at 5 µM) of -35%.

In the case of `CC(C(=O)O)c1ccc2c(c1)Cc1cccnc1O2` (stereo not given), the z-score [11] is reported as 0.415 (inactive).

For `CC1CC(OC(=O)c2ccccc2O)CC(C)(C)C1` (stereo not given), the luciferase signal [12] was 140 AU (inactive).

For `CCOc1ccc2nc(S(N)(=O)=O)sc2c1`, the luciferase signal [12] was 40 AU (inactive).

For `CC(C)(C)C(=O)C(Oc1ccc(Cl)cc1)n1ccnc1` (stereo not given), the z-score [11] was -0.18 (inactive).

In the case of `Oc1c(I)cc(Cl)c2cccnc12`, the luciferase signal [12] is reported as 52 AU (inactive).

For `C[C@@H](O)[C@H]1C(=O)N2C(C(=O)O)=C(SCCN=CN)C[C@H]12`, the z-score [11] was -0.195 (inactive) and 0.375 (inactive).

With `CC(=O)CC(c1ccc([N+](=O)[O-])cc1)c1c(O)c2ccccc2oc1=O` (stereo not given) the fluorescence slope change [13] was 22.3% (inactive).

With `O=C(CCCN1CCC(O)(c2ccc(Br)cc2)CC1)c1ccc(F)cc1` the luciferase signal [12] was 52 AU (inactive).

In the case of `N=C(N)N1CCc2ccccc2C1`, the z-score [11] is reported as 0.125 (inactive).

For `CN1CCC(=C2c3ccccc3CCc3cccnc32)CC1`, the z-score [11] was 0.04 (inactive).

In the case of `CN1C(=O)OC(C)(C)C1=O`, the fluorescence slope change [13] is reported as 1.5% (inactive).

For `CNCCc1ccccn1`, the fluorescence slope change [13] was 28.1% (inactive) and the luciferase signal [12] was 64 AU (inactive).

With `COc1cc(C(=O)N2CCOCC2)cc(OC)c1OC` the luciferase signal [12] was 48 AU (inactive).

With `Nc1ccc2cc3ccc(N)cc3nc2c1` the z-score [11] was -2.66 (inactive), the inhibition ([1]; at 0.5 µM) was -22.9% (inactive) and the inhibition [1, 14] was -30.9%. The inhibition [1, 15] was -45.7%, the inhibition [1, 16] was 99.1% and the inhibition ([2]; at 0.5 µM) was -33.9% (inactive). The inhibition [2, 17] was -34.4%, the inhibition [2, 18] was -50.2% and the inhibition ([3]; at 0.5 µM) was -6.54% (inactive). The inhibition [3, 19] was 19.2%, the inhibition [3, 20] was -34.6% and the inhibition ([4]; at 0.5 µM) was -1.27% (inactive). For the same compound, the inhibition [4, 21] was -20.6%, the inhibition [4, 22] was -13.2% and the inhibition ([5]; at 0.5 µM) was -9.07% (inactive). For the same compound, the inhibition [5, 15] was -2.23%, the inhibition [5, 16] was 84.3% and the inhibition [6, 23] was 100%. The inhibition ([6]; at 0.5 µM) was -1.03% (inactive), the inhibition [6, 24] was 115% and the inhibition [7] was -4.99% (inactive). The inhibition [7, 25] was 0.031%, the inhibition [7, 26] was -30.9% and the inhibition ([8]; at 0.5 µM) was -51.8% (inactive). For the same compound, the inhibition [8, 27] was -55.3%, the inhibition ([8]; cisplatin combination, at 5 µM) was 80.4% and the inhibition [8, 28] was -6.84%. For the same compound, the inhibition ([8]; single agent, at 5 µM) was 89.8%, the inhibition ([9]; at 0.5 µM) was -8.62% (inactive) and the inhibition ([9]; cisplatin combo, at 5 µM) was 83.1%. The inhibition [9, 29] was 9.55%, the inhibition [9, 15] was -20.8% and the inhibition ([9]; single agent, at 5 µM) was 73.5%. For the same compound, the inhibition ([10]; at 0.5 µM) was -34.4% (inactive), the inhibition [10, 30] was -17.3% and the inhibition [10, 31] was -43%. It also gave an inhibition ([10]; single agent, at 0.05 µM) of -52.5% and an inhibition ([10]; single agent, at 5 µM) of 100%.

With `CC[N+](CC)(CC(=O)Nc1c(C)cccc1C)Cc1ccccc1` the luciferase signal [12] was 36 AU (inactive).

With `O=C(Oc1cccc2cccnc12)c1ccccc1` the luciferase signal [12] was 44 AU (inactive).

In the case of `CC(=O)Oc1cc(C(C)C)c(OCCN(C)C)cc1C`, the z-score [11] is reported as 0.335 (inactive).

In the case of `CN(C(=O)C(Cl)Cl)c1ccc(OC(=O)c2ccco2)cc1`, the luciferase signal [12] is reported as 44 AU (inactive).

For `CCN(CC)CCc1nc(-c2ccccc2)no1`, the fluorescence slope change [13] was 14.4% (inactive).

For `CN(C(=O)CN(CCO)CC(=O)N(C)C(C)(C)Cc1ccccc1)C(C)(C)Cc1ccccc1`, the luciferase signal [12] was 32 AU (inactive).

In the case of `OC1(c2ccc(Cl)c(C(F)(F)F)c2)CCN(CCCC(c2ccc(F)cc2)c2ccc(F)cc2)CC1`, the luciferase signal [12] is reported as 60 AU (inactive).

In the case of `CCCCCCC[N+](CC)(CC)CCCCc1ccc(Cl)cc1`, the fluorescence slope change [13] is reported as 178% (active).

In the case of `CC(=O)N[C@@H](CC(C)C)C(=O)O`, the luciferase signal [12] is reported as 56 AU (inactive).

For `Cc1cccc(C)c1NC(=O)CN1CCN(CCCC(c2ccc(F)cc2)c2ccc(F)cc2)CC1`, the fluorescence slope change [13] was 64.3% (active).

For `CC(C)CCCC(C)N` (stereo not given), the luciferase signal [12] was 56 AU (inactive).
